About 83,000 compounds went through this panel and 20% of them were active in at least one assay; those are over-represented in the sample as a whole.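 Method: cells in 96-well plates; compound added at one concentration; 48 h incubation; percent growth measured; values under 10 scored active.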 Calls of active or inactive are those of the source.
Assays:
Test in all cases: NCI-60 one-dose screen, 48 h (100 = growth as untreated, 0 = no growth, -100 = all killed)
Conditions in all cases: 10 µM unless noted
[1] = tested on: HCT-15 colon
[2] = tested on: HT29 colon
[3] = tested on: SNB-75 CNS
[4] = tested on: SNB-19 CNS
[5] = tested on: U251 CNS
[6] = tested on: PC-3 prostate
[7] = tested on: SK-MEL-5 melanoma
[8] = tested on: UACC-62 melanoma
[9] = tested on: LOX IMVI melanoma
[10] = tested on: SK-MEL-28 melanoma
[11] = tested on: SK-MEL-2 melanoma
[12] = tested on: EKVX NSCLC
[13] = tested on: SN12C renal
[14] = tested on: UO-31 renal
[15] = tested on: TK-10 renal
[16] = tested on: ACHN renal
[17] = tested on: CAKI-1 renal
[18] = tested on: A498 renal
[19] = tested on: CCRF-CEM leukemia
[20] = tested on: MOLT-4 leukemia

Measured: growth

Nc1cc2c(cc1Br)-c1cc(Cl)ccc1C2=O
inactive: [1] 102% | [2] 102% | [3] 96.8% | [4] 104% | [5] 98.1% | [6] 95.2% | [7] 90.9% | [8] 96.3% | [9] 102% | [10] 106% | [11] 100% | [12] 86.5% | [13] 102% | [14] 67.1% | [15] 115% | [16] 100% | [17] 78.5% | [18] 102% | [19] 98.2% | [20] 88.2%

Brc1c[n+](Cc2ccc3ccccc3c2)cn1Cc1ccc2ccccc2c1
active: [2] 7.66% | [3] -30.8% | [6] 8.5% | [7] -85.2% | [8] -59.8% | [9] -89% | [10] -3.7% | [18] -0.664% | [19] 5.13%
inactive: [1] 93.6% | [4] 17.3% | [5] 21.5% | [11] 17.3% | [12] 60.1% | [13] 37.6% | [14] 77.4% | [15] 43.6% | [16] 90.6% | [17] 38.4% | [20] 12.6%

COc1ccc(C2CC(c3ccc(Nc4nc(Nc5ccc(F)cc5)nc(Nc5ccc(Cl)cc5)n4)cc3)=NN2C(C)=O)cc1 (stereo not given)
active: [14] -65.4%
inactive: [1] 93.6% | [2] 108% | [3] 85.5% | [4] 79.3% | [5] 86.7% | [6] 85.2% | [7] 92% | [8] 90.6% | [9] 105% | [10] 114% | [11] 96.1% | [12] 109% | [13] 103% | [15] 103% | [16] 91.7% | [17] 108% | [18] 129% | [19] 124% | [20] 93%

CN1C(=O)CNC(=O)[C@H](NC(=O)c2nc3ccccc3cc2O)CSSC[C@H]1C(=O)NCCc1nc2ccccc2cc1O
inactive: [1] 99.7% | [2] 17.6% | [3] 129% | [4] 87% | [5] 71.4% | [6] 55.7% | [7] 38% | [8] 34.9% | [10] 62.8% | [12] 73.9% | [13] 69.2% | [14] 56.5% | [15] 67.9% | [16] 78.6% | [17] 105% | [18] 131% | [19] 23.5%
active: [9] -11.5% | [11] -17.1% | [20] 0.111%

O=C(N/N=C/c1ccc(Cl)cc1)c1ccc(C(F)(F)F)nc1Nc1cccc(C(F)(F)F)c1
inactive: [2] 16.1% | [3] 61.3% | [4] 30.4% | [7] 33.1% | [8] 26.7% | [11] 25.8% | [12] 17.7% | [14] 10% | [15] 26.6% | [16] 13% | [18] 12.6% | [19] 33.9%
active: [1] -5.13% | [5] 5.89% | [6] 9.4% | [9] -13.9% | [10] -2% | [13] 4.9% | [17] -5.88% | [20] 2.2%

COc1ccc(-c2c(C(=O)NS(C)(=O)=O)n(Cc3cccc(C(F)(F)F)c3)c3ccccc23)cc1
inactive: [1] 79.3% | [2] 97.5% | [3] 85.1% | [4] 93.2% | [5] 91% | [6] 70.7% | [7] 83% | [8] 88.4% | [9] 89.7% | [10] 99.1% | [11] 101% | [12] 91% | [13] 85.2% | [14] 73% | [15] 105% | [16] 91.8% | [17] 80.1% | [18] 80.1% | [19] 75.5% | [20] 90.3%

O=C(CCOCCNC(=O)COc1ccc2c(c1)OCC(c1ccc(F)cc1)C2=O)NCCCC(O)(P(=O)(O)O)P(=O)(O)O (stereo not given)
inactive: [1] 98.9% | [2] 104% | [3] 89.6% | [4] 99.6% | [5] 107% | [6] 102% | [7] 101% | [8] 105% | [9] 97.8% | [10] 108% | [11] 104% | [12] 94.5% | [13] 103% | [14] 95.3% | [15] 114% | [16] 102% | [17] 94.7% | [18] 89% | [19] 96.7% | [20] 99.3%

COC(=O)[C@H](C)NC(=O)NC(=O)NC(=O)CI
active: [9] -66.2% | [17] -61.3% | [19] -55.5% | [20] -31.7%
inactive: [1] 51.4% | [2] 67.2% | [3] 112% | [4] 108% | [5] 96.9% | [6] 86.7% | [7] 99.5% | [8] 41.2% | [10] 48% | [11] 87.7% | [12] 107% | [13] 47.1% | [14] 78.3% | [15] 70.6% | [16] 76.7% | [18] 128%

COc1nc2ccc(C)cc2cc1-c1nc2c(cnn2-c2ccccc2)c(=O)[nH]1
inactive: [1] 61.8% | [2] 48.3% | [3] 87.2% | [4] 84% | [5] 82.6% | [6] 65.9% | [7] 76.9% | [8] 60.2% | [9] 70.4% | [10] 81.9% | [11] 60.5% | [12] 85.1% | [13] 98.3% | [14] 69.4% | [15] 109% | [16] 94.3% | [17] 86.9% | [18] 72.7% | [19] 79.4% | [20] 75.2%

c1ccc2cc(C[n+]3ccn(CCCCCCCCCCCCn4cc[n+](Cc5ccc6ccccc6c5)c4)c3)ccc2c1
active: [2] -82.7% | [3] -96.2% | [4] -80.5% | [5] -84.6% | [6] -37.6% | [7] -93.5% | [8] -81.7% | [9] -84.9% | [10] -72.3% | [11] -69.9% | [12] -62.6% | [13] -76.4% | [15] -48.2% | [18] -32.6% | [19] -68.3% | [20] -69.7%
inactive: [1] 17.4% | [14] 24.2% | [16] 10.5% | [17] 41.9%

NC1=C(c2nn[nH]n2)C(c2ccccc2Cl)c2ccc3ccccc3c2O1 (stereo not given)
inactive: [1] 46.8% | [2] 132% | [3] 56.7% | [4] 79.2% | [5] 77.8% | [6] 57.5% | [7] 58% | [8] 71.2% | [9] 77.8% | [10] 75.6% | [11] 89.7% | [12] 90.7% | [13] 84% | [14] 60% | [15] 74.9% | [16] 77.5% | [17] 36.9% | [18] 48% | [19] 77.5% | [20] 70.9%

CC1=NN(c2ccc(S(=O)(=O)O)cc2)C(=O)C1N=Nc1ccc(-c2ccc(N=Nc3ccc(OS(=O)(=O)c4ccc(C)cc4)cc3)c(S(=O)(=O)O)c2)cc1 (stereo not given)
inactive: [1] 82.8% | [2] 93.3% | [3] 78.8% | [4] 104% | [5] 96.2% | [6] 86.3% | [7] 104% | [8] 92% | [9] 69.4% | [10] 103% | [11] 78.8% | [12] 107% | [13] 93.6% | [14] 69.8% | [15] 97.2% | [16] 102% | [17] 100% | [18] 95.2% | [19] 67.8% | [20] 84.3%

COc1ccc(C2=Nn3c(nnc3-c3cc(Cl)cc(Cl)c3Cl)SC2)cc1
active: [2] -28.8% | [7] -13.5% | [14] 5.61% | [18] -11.3% | [19] 0.0891% | [20] 8.31%
inactive: [1] 12.1% | [3] 22.7% | [4] 14.3% | [5] 18.5% | [6] 18.1% | [8] 41.1% | [9] 23.7% | [10] 47.7% | [11] 22.4% | [12] 41.3% | [13] 39.3% | [15] 57.5% | [16] 33.5% | [17] 47.6%

N#CC1=C(N)Oc2c(sc3c(Br)cccc23)C1c1ccc([N+](=O)[O-])cc1 (stereo not given)
inactive: [3] 25.8% | [4] 30.8% | [5] 14.6% | [6] 13.6% | [8] 15.2% | [10] 61.4% | [11] 39.6% | [12] 58.9% | [13] 13.5% | [14] 34.6% | [15] 71.9% | [16] 26.8% | [17] 27.1% | [19] 10%
active: [1] 7.43% | [2] 2.5% | [7] 0.865% | [9] -11.3% | [18] -11.8% | [20] 5.93%

COC(=O)c1ccc2[nH]c(O)c(C(=Nc3ccc(N(C)C(=O)CN4CCN(C)CC4)cc3)c3ccccc3)c2c1
inactive: [1] 12.3% | [2] 21.3% | [4] 42.6% | [5] 31.4% | [6] 36.3% | [7] 38.3% | [8] 74.6% | [9] 16.3% | [10] 29.3% | [12] 54% | [13] 17.6% | [14] 16% | [15] 51.6% | [19] 10.7% | [20] 12.1%
active: [3] -4.83% | [11] -4.99% | [16] 7.31% | [17] 4.65% | [18] -35.9%

CC(C)c1cc(C(C)C)c(S(=O)(=O)Oc2ccc(NC(=O)c3ccc(Cl)cc3)cc2)c(C(C)C)c1
active: [8] 9.11%
inactive: [1] 20.2% | [2] 46.6% | [3] 64.9% | [4] 17.6% | [5] 20.9% | [6] 14% | [7] 31.4% | [9] 33.5% | [10] 56.8% | [11] 31.3% | [12] 19.4% | [13] 21.4% | [14] 29.9% | [15] 42.5% | [16] 15.4% | [17] 21.6% | [18] 17.7% | [19] 25.2% | [20] 17.6%

— PubChem BioAssay (NCI)
